Sampled rows, rich in hits. Any-hit rate of the full collection: about 0.86%.
HIV TAR-Tat = HIV-1 TAR-Tat binding disruption. 100,000 tested, 0.6% active. HIV-1 TAR RNA, Tat peptide displacement FRET; active compounds read high. z-score (test concentration not listed); active means z-score of 3 or more in at least 2 runs
CDC25B CDK2 inh = human CDC25B-CDK2/CyclinA binding inhibition; AID 1259370; P30305+P24941; z-score (no concentration beside the values); HTRF CDC25B-CDK2/CyclinA binding, anti-His/anti-Flag; active compounds read high; 94,000 tested, 0.72% active; in the data active means z-score above about 3.2
* marks the source's active call; other numbers are inactive results; . = no result shown.

SMILES	HIV TAR-Tat	CDC25B CDK2 inh
CCOC(=O)c1ccc2c(c1)[C@@H]1C=CC[C@@H]1[C@H](c1ccc(C(=O)O)cc1)N2	7.95*	1.6
COc1ccc(OCCNC(=O)c2c(F)cccc2Cl)cc1	.	-0.12
COC(=O)c1sc2ccccc2c1S(=O)(=O)Nc1ccccc1F	0.81	.
Cc1sc2ncn(CC(=O)N3CCCCCC3)c(=O)c2c1S(=O)(=O)N1CCN(C)CC1	.	19.2*
CCOC(=O)c1cnc2ccc(Br)cc2c1Nc1ccc(N(C)C)cc1	7.66*	-0.69
CCCCN(CC)CCNC(=O)C1=Cc2sc3c(c2CS1)CCCC3	-2.32	.
CC1CC(C)CN(C(=O)C2CCN(S(=O)(=O)c3ccc4[nH]c(=O)ccc4c3)CC2)C1 (stereo not drawn)	-1.95	.
CN(C)c1ccc(NC(=O)CCCC(=O)O)cc1	1.69	-4.2
COc1cccc(N2CCN(c3ccc(Cl)nn3)CC2)c1	1.96	-2.01
Cc1sc2ncnc(Nc3ccc4c(c3)OCO4)c2c1C	0.84	.
CCCn1c(NCc2ccco2)nc2ccccc21	1.02	-0.65
COc1cc2c(NC3CCN(C(C)C)CC3)nc(C3CCCCC3)nc2cc1OCCCN1CCCC1	0.21	.
Cc1noc(NC(=O)Nc2c(-c3ccccc3Cl)noc2C)c1C	.	-2.2
COc1c(Cl)c(C)c2c(c1Cl)OC(=O)c1c(C)c(Cl)c(O)c(Cl)c1O2	30.2*	.
Cc1ccc(C2CC(=O)N3CN(C4CCCC4)CSC3=C2C#N)cc1 (stereo not drawn)	0.26	0.66
O=C(Nc1cnc2ccccc2c1)c1ccco1	0.67	.
CCOc1cc(C2CC(=O)N3CN(C4CCCCC4)CSC3=C2C#N)ccc1O (stereo not drawn)	0.91	3.38*
Cc1ccc(C)c(S(=O)(=O)N2CCN(c3cc(N4CCCC4)nc(C)n3)CC2)c1	0.38	-1.03
COc1cc(/C=c2/sc3nc4c(C)c(C)ccc4n3c2=O)cc2sc(=O)oc12	.	-2.82
CCOC(=O)c1c(N)sc(SSc2sc(N)c(C(=O)OCC)c2C)c1C	.	4.41*
C=CCSc1nnc(NC(=O)c2nn(-c3ccc(F)cc3)ccc2=O)s1	0.45	0.12
O=C1CC(C(=O)Nc2ccc3c(c2)OCO3)n2ncnc2N1 (stereo not drawn)	-2.09	0.99
CC1=C(c2cccc(Cl)c2)S(=O)(=O)N=C1Nc1ccc2c(c1)OCCO2	1.28	-4.06
COc1ccc(Cl)cc1Nc1nc(-c2c(C)nc3ccccn23)cs1	8.26*	6.62
CCCSC1=C(C#N)C(c2ccc(O)c(OCC)c2)CC(=O)N1 (stereo not drawn)	-0.28	-1.05
SMILES	HIV TAR-Tat	CDC25B CDK2 inh
CCOC(=O)c1sc(=S)n(-c2ccc(Cl)cc2)c1N	1.46	.
Cc1ccc(-c2n[nH]c3c2cnc2cc4c(cc23)OCCO4)cc1	-0.73	.
O=C(Nc1ccc2c(c1)C(=O)c1ccccc1C2=O)c1ccccc1	.	-0.85
O=c1nc(/C=C/c2ccc(O)c(O)c2)oc2ccccc12	18.2*	-0.52
Fc1ccc(N2COc3cc4c(cc3C2)OCO4)cc1Cl	.	8.61*
Cc1cccc(OCc2cc(=O)n3nc(-c4ccco4)sc3n2)c1C	35*	-0.31
COCCNC(=O)Nc1ccc2sc(NS(=O)(=O)c3ccccc3)nc2c1	2.63	.
O=c1ccc2ccc(O)cc2o1	0.33	.
CC(=O)Nc1ccc(NC(=O)c2nccnc2C(=O)O)cn1	.	11.4*
COCCOC(=O)c1c(C)oc2ccc(NS(=O)(=O)c3cc(C)ccc3C)cc12	.	-3.5
Cn1nc(C(=O)NCCCN2CCCCC2)c2c1-c1ccsc1CC2	0.34	.
COc1ccc(N2CC(NC(=O)Nc3nccs3)CC2=O)cc1 (stereo not drawn)	0.65	.
O=C1CSc2ccc(S(=O)(=O)N3CCC(C(=O)NC4CCCC4)CC3)cc2N1	2.1	.
CN(C)S(=O)(=O)c1ccc2[nH]ccc2c1	-0.04	0.69
CSc1ccc(CCNC(=O)CSc2ccsc2[N+](=O)[O-])cc1	0.24	-0.52
O=C(O[C@@H]1Cc2c(O)cc(O)cc2O[C@@H]1c1cc(O)c(O)c(O)c1-c1c([C@H]2Oc3cc(O)cc(O)c3C[C@H]2O)cc(O)c(O)c1O)c1cc(O)c(O)c(O)c1	4.67*	.
CCc1nnc(NC(=O)Cn2c(=O)sc3ccccc32)s1	.	-0.08
CCOc1ccc(CN2CCN(Cc3ccc4c(c3)OCO4)CC2)cc1	1.14	8.4*
CCN(CC)CCOc1ccc2c(c1)C(=O)c1cc(OCCN(CC)CC)ccc1-2	0.27	.
C=C(C)Cn1c(C(O)CCC)nc2ccccc21 (stereo not drawn)	-0.01	0.56
COc1cc(C2OC(c3cc(C4CC4)nc4ccccc34)=NN2C(C)=O)ccc1OC(C)=O (stereo not drawn)	0.93	.
Cc1cccc2c1N[C@H](c1ccc(C(=O)O)cc1)C1CC=CC21 (stereo partly drawn)	2.89	6.75*
O=C(CCCN1C(=O)c2ccccc2Sc2ncccc21)N1CCN(C2CCCCC2)CC1	-1.1	.
COc1ccc(C2CC(=O)N3CN(C4CCCC4)CSC3=C2C#N)cc1OC (stereo not drawn)	-2.12	5.89*
O=C(NCCN1CCCC1)C1=Cc2sc3c(c2CS1)CCCC3	2.15	.
SMILES	HIV TAR-Tat	CDC25B CDK2 inh
O=C1CCCc2oc3c(cc(NS(=O)(=O)c4cccc([N+](=O)[O-])c4)c4ccccc43)c21	.	-0.92
CN1C(=O)C(C)(C)c2cc(S(=O)(=O)N3CCN(Cc4ccc5c(c4)OCO5)CC3)ccc21	-0.15	.
CCCSc1nc2c(c(=O)[nH]1)C(c1ccc(O)c(O)c1)CC(=O)N2 (stereo not drawn)	8.46*	7.82*
Cc1cc(C(=O)C(=O)Nc2nnc(-c3ccco3)s2)c(C)n1-c1ccc(Cl)cc1	19*	-1.33
O=C(CSc1nc2c(c(=O)n1-c1ccc(Br)cc1)SCC2)Nc1ccc(F)cc1	0.55	-2.23
CC(=O)Nc1ccc(S(=O)(=O)Nc2cccc(C(=O)Nc3ccccc3C(=O)O)c2)cc1	.	-2.6
CCn1c[n+](CC(O)COc2ccccc2)c2ccccc21 (stereo not drawn)	1.19	-0.35
CCN(CC)CCNc1cc(C)nc2cc(-c3ccc(OC)c(OC)c3)nn12	3.95*	1.72
Cc1ccc(-n2nc3ccc(N)cc3n2)cc1	-0.96	-0.46
COc1cccc(C2C(C#N)=C3N=C(N)c4ccccc4N3C3=C2C(=O)CCC3)c1 (stereo not drawn)	-1.69	-1.68
COc1ccc2c(c1)sc1ncc(C(=O)N3CCN(c4ccccn4)CC3)c(=O)n12	1.25	0.21
Cc1ccc2c(c1)-c1cc(C)nn1C(c1cc(C)ccc1O)N2 (stereo not drawn)	2.17	1.41
Cn1c(N2CCN(C(=O)c3cc(-c4cccs4)[nH]n3)CC2)cc(=O)n(C)c1=O	-0.7	.
Cc1c(C(=O)O)sc2ncnc(NCCC3=CCCCC3)c12	6.61*	.
O=C(Nc1ccc2snnc2c1)NC1CC1	1.64	11.1*
O=C1c2c(O)ccc(O)c2C(=O)c2c(NCCNCCO)ccc(NCCNCCO)c21	17.4*	-0.47
Cc1cc(Br)cc2c1N(CCOc1ccccc1)C(=O)C2=O	1.46	-1.9
Cc1cccc(Nc2ncnc3onc(-c4ccccc4C)c23)c1	0.55	.
